Measured values from PubChem BioAssay (NCATS).
Results filed as inconclusive are left out. Values without a mark were called inactive. The source made the active and inactive calls. Calls follow the shape of the dose curve; as a rule, active = well fitted cell-killing curve with a large enough effect; inconclusive = small, poorly fitted or top-dose-only effect; inactive = no such curve, though single readings can be large or run the other way.
Potency is read from the fitted curve at half-maximal effect.

Assay: qHTS of pediatric cancer cell lines to identify multiple opportunities for drug repurposing: Confirmatory screen for SK-N-MC cells (AID 1347111);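 also: cells exposed to compound for 48 h before the readout; nearly all actives have a fitted effect of over 70% in size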
Settings: SK-N-MC cell viability; series mostly up to 45.9 µM; activity change, negative = cytotoxic: at the top concentration
Description: Drug repurposing or repositioning has been offered as a strategy for drug development in oncology programs. This approach has special potential for childhood cancers and other rare or orphan diseases, where the expected return on new drug development has been a disincentive to pharmaceuticals.
In this project we exploit the poly-pharmacology of drugs to discover new indications via phenotypic screening of a panel of 19 well-characterized cell lines derived from solid tumors seen in children and adolescents. The goal is to identify approved drugs with previously unrecognized anticancer properties that has the potential to reveal new mechanisms and biological processes involved in carcinogenesis or drug resistance. We employed a titration-based paradigm (quantitative high-throughput screening or qHTS), where all compounds were tested at multiple concentrations for their effect on cell viability. Concentration-response curves (CRCs) were derived directly from the primary screen, and both potency and efficacy values were used to identify compounds with robust bioactivity profiles. We screened the NIH Chemical Genomics Center (NCGC) Pharmaceutical Collection (NPC) and Mechanism Interrogation Plate (MIPE) small molecule collections of approved and investigational compounds against these cell lines; and measured metabolically active cells after 48 hours of compound treatment as a proxy for cell viability.
Assay Submitter: Nathalia J. Martinez, National Center for Advancing Translational Sciences, National Institutes of Health, Rockville, MD, USA; email: natalia.martinez@nih.gov
[1] Shen, M et al. Quantitative high-throughput phenotypic screening of pediatric cancer cell lines identifies multiple opportunities for drug repurposing. Oncotarget 2017 Dec 19;9(4):4758-4772. PMID 29435139.
The cells were obtained from University of North Carolina (UNC), Pediatric Preclinical Testing Program (PPT), and Coriell Institute (CI).
qHTS cell viability assay:
Cells were assayed in growth media at a density of 500-1,000 cells/well. Five microliters of cells were dispensed into 1,536-well, white, solid-bottom, TC-treated plates (Greiner Bio One) using a multidrop dispenser and incubated at 37 degrees C, 5% CO2, under a humidified atmosphere for 5 hours. Twenty-three nanoliters of compounds and controls (neutral control DMSO or positive control bortezomib at final concentration of 2.3 µM) were subsequently transferred by Kalypsys pintool. For primary screens, the MIPE collection was tested at 11-point dilutions (final concentrations range from 0.78 nM to 46 µM) and the NPC collection at 8-point dilutions (final concentrations range from 0.59nM to 46 µM). Compounds tested in follow-up screens were assayed at 11-point dilutions. Cells were incubated for 48 hours, followed by addition of 3 uL of CellTiter-Glo (Promega). After a 15 min incubation at room temperature, samples were analyzed for luminescence intensity using a ViewLux High-throughput CCD imager equipped with clear filters.
With `Oc1cccc(-c2nc(N3CCOCC3)c3oc4ncccc4c3n2)c1` the Potency was 0.759 µM (active).
For `COc1cc(Nc2ncc3c(n2)-c2ccc(Cl)cc2C(c2c(F)cccc2OC)=NC3)ccc1C(=O)O`, the Potency was 0.261 µM (active).
With `CCOc1ccn(-c2ccc(F)cc2)c(=O)c1C(=O)Nc1ccc(Oc2ccnc(N)c2Cl)c(F)c1` the Potency was 9.27 µM (active).
For `Cc1cn[nH]c1`, the “activity change, negative = cytotoxic” value was -11.7%.
With `CN(C)c1ccc(C2Nc3ccc4ccccc4c3C3=C2C(=O)CC(C)(C)C3)cc1Br` (centres undefined) the Potency was 19.1 µM (active).
For `Cn1cnc2c(F)c(Nc3ccc(Br)cc3Cl)c(C(=O)NOCCO)cc21`, the “activity change, negative = cytotoxic” value was -2.97%.
For `OC[C@H](Cc1ccccc1)Nc1nc(Oc2ccc3c(c2)CCC3)nc2c1ncn2Cc1ccc(-c2ccccc2)cc1`, the Potency was 2.33 µM (active).
For `C#Cc1cccc(Nc2ncnc3cc(OCCOC)c(OCCOC)cc23)c1`, the Potency was 14.7 µM (active).
With `Nc1nc2ccc(OC(F)(F)F)cc2s1` the “activity change, negative = cytotoxic” value was -16.3%.
In the case of `CCCS(=O)(=O)Nc1ccc(F)c(C(=O)c2c[nH]c3ncc(-c4ccc(Cl)cc4)cc23)c1F`, the Potency is reported as 23.3 µM (active).
In the case of `CCC(C)n1ncn(-c2ccc(N3CCN(c4ccc(OC[C@H]5CO[C@](Cn6cncn6)(c6ccc(Cl)cc6Cl)O5)cc4)CC3)cc2)c1=O` (some centres undefined), the Potency is reported as 4.65 µM (active).
In the case of `CCOc1cc(N2CCC(O)CC2)ccc1Nc1ncc2c(n1)N(C)c1ccccc1C(=O)N2C`, the Potency is reported as 1.17 µM (active).
For `O=C(NOC[C@H](O)CO)c1ccc(F)c(F)c1Nc1ccc(I)cc1F`, the “activity change, negative = cytotoxic” value was -5.19%.
With `Cc1c(CN2CCN(C(=O)C(C)C)CC2)sc2c(N3CCOCC3)nc(-c3cnc(N)nc3)nc12` the Potency was 0.465 µM (active).
For `NC(=O)c1ccc(I)c([N+](=O)[O-])c1`, the Potency was 55.1 µM (active).
For `NCCCC(N)(C(=O)O)C(F)F` (centres undefined), the “activity change, negative = cytotoxic” value was -11.1%.
With `Cc1c(C)c2c(c(C)c1O)CCC(C)(COc1ccc(CC3SC(=O)NC3=O)cc1)O2` (centres undefined) the “activity change, negative = cytotoxic” value was 12.5%.
For `CNCc1ccc(-c2[nH]c3cc(F)cc4c3c2CCNC4=O)cc1`, the Potency was 6.57 µM (active).
With `COc1ccc(-c2ccc3c(N4CCOC[C@H]4C)nc(N4CCOC[C@H]4C)nc3n2)cc1CO` the Potency was 0.827 µM (active).
In the case of `Cc1oncc1C(=O)Nc1ccc(C(F)(F)F)cc1`, the Potency is reported as 7.37 µM (active).
For `Nc1nc2[nH]cc(CCc3ccc(C(=O)N[C@@H](CCC(=O)O)C(=O)O)cc3)c2c(=O)[nH]1`, the Potency was 0.147 µM (active).
For `COc1cc2nccc(Oc3ccc(NC(=O)NC4CC4)c(Cl)c3)c2cc1C(N)=O`, the Potency was 26.1 µM (active).
In the case of `Nc1nc2c(ncn2COCCO)c(=O)[nH]1`, the “activity change, negative = cytotoxic” value is reported as -6.75%.
In the case of `COc1cccc2cc(-c3nc(C4CCC(C(=O)O)CC4)n4ncnc(N)c34)[nH]c12` (centres undefined), the “activity change, negative = cytotoxic” value is reported as -66.5%.
